The values below come from the supplement of paper PMC11001985.

Unmarked numbers belong to inactive results.

Chain of UniProt P35579 (P35579 whole entry): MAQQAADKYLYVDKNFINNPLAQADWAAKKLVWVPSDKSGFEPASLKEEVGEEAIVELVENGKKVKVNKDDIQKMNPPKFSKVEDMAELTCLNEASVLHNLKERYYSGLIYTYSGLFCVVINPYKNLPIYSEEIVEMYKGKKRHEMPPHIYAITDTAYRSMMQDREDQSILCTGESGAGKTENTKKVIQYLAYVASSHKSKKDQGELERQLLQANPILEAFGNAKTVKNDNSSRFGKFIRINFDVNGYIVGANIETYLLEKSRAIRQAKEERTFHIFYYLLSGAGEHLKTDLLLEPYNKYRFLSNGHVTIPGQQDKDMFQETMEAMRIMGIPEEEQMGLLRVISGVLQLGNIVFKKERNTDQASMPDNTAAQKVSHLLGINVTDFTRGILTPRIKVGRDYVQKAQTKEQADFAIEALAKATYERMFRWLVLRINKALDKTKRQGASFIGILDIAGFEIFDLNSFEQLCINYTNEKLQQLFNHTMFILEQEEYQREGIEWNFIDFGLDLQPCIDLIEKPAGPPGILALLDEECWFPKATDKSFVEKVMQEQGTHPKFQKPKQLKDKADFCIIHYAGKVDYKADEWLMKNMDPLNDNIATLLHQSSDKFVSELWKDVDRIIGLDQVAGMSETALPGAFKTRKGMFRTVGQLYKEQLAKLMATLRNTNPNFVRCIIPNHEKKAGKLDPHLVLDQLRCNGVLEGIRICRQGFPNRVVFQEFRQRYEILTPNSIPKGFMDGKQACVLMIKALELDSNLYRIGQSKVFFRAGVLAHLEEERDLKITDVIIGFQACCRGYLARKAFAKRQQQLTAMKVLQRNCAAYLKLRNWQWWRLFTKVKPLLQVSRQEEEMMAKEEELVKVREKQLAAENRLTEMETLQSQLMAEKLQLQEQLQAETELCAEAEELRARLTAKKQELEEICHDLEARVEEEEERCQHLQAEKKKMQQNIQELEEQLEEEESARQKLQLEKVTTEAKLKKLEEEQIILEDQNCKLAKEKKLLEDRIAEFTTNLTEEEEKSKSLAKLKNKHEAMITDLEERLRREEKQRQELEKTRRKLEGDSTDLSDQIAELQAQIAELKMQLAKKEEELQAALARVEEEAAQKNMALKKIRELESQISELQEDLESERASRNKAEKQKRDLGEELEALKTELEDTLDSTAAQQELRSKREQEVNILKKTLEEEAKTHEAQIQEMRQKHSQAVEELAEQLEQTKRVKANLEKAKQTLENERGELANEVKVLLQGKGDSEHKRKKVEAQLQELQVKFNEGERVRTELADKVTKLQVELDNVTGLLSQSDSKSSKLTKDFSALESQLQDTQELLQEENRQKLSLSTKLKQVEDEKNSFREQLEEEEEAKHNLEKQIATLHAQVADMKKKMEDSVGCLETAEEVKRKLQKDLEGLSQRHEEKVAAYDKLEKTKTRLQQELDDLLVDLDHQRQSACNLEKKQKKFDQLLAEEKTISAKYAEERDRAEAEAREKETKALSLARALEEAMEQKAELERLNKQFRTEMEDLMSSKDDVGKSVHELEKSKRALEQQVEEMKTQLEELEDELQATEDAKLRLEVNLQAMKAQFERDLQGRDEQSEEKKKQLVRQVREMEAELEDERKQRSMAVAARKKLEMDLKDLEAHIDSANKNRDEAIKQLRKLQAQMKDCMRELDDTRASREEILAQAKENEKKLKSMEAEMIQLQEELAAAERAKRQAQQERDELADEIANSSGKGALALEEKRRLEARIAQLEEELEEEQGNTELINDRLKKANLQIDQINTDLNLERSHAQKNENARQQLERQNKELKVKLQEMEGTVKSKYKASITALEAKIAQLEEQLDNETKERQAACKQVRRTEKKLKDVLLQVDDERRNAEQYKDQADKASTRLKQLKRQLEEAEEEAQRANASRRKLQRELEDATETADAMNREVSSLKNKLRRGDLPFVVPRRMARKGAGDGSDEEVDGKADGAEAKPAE
Chain of UniProt P46940 (P46940 whole entry): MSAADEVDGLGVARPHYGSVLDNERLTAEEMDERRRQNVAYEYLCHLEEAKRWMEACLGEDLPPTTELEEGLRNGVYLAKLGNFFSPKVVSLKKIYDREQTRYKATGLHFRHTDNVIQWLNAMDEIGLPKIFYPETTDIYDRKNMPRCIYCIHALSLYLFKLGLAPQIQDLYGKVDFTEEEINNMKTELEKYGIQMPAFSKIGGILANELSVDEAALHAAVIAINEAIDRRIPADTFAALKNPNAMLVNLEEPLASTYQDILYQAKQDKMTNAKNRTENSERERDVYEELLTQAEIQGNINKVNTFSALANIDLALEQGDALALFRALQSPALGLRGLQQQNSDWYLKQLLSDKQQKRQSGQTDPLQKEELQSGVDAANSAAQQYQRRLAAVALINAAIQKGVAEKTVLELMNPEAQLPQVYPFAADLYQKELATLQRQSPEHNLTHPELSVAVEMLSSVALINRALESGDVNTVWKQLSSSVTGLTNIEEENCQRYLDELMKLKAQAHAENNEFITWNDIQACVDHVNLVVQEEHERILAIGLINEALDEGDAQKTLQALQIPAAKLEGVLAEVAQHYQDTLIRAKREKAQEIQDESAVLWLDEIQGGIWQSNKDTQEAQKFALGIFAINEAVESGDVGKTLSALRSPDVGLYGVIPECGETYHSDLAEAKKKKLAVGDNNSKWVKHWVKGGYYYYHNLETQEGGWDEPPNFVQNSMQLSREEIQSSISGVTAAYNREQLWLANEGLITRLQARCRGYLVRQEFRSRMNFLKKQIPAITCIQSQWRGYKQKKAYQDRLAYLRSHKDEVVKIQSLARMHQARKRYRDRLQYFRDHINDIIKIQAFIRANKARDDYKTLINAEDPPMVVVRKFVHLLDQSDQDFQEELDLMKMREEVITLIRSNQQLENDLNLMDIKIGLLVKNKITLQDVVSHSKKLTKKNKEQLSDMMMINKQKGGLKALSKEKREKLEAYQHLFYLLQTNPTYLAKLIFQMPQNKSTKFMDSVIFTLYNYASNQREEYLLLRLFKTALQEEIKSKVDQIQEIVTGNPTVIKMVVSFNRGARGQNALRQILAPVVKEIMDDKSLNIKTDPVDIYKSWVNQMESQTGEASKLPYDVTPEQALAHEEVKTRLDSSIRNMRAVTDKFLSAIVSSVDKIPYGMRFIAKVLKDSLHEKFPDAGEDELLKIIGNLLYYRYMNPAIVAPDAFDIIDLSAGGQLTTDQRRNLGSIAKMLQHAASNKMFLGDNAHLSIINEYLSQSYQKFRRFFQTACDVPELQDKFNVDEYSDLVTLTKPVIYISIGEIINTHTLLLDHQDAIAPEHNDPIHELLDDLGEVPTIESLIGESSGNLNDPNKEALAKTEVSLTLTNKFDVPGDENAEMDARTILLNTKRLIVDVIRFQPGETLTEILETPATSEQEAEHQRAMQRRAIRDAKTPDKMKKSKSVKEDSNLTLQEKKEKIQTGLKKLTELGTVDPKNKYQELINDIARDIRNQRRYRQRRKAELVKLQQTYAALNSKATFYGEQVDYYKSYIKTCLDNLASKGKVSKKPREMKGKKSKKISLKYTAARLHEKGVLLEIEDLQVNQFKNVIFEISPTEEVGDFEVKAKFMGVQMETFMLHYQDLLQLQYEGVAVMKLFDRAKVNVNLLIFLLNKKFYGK
Chain of UniProt P43121 (P43121 whole entry): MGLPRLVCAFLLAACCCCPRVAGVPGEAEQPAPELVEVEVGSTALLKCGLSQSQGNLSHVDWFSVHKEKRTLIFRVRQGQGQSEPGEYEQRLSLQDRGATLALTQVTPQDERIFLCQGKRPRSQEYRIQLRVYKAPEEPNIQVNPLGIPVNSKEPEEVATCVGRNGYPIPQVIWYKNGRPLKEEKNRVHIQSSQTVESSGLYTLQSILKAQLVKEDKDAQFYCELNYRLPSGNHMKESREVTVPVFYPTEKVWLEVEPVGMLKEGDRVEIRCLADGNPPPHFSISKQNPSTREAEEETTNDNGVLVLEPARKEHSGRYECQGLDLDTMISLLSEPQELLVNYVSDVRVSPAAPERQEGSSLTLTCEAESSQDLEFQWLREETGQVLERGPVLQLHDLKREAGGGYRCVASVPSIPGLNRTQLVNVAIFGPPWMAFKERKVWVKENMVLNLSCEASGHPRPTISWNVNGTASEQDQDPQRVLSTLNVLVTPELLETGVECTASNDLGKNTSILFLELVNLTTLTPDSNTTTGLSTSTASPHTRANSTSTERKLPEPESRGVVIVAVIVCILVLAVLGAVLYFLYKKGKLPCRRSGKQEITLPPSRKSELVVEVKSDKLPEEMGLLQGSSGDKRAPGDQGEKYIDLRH
Chain of UniProt P31431 (P31431 whole entry): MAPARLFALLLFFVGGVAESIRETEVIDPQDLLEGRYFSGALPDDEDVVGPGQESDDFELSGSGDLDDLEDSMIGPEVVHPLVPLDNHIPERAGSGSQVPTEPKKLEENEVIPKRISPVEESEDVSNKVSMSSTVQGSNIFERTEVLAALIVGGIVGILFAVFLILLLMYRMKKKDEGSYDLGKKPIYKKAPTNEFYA
Chain of UniProt P50991 (P50991 whole entry): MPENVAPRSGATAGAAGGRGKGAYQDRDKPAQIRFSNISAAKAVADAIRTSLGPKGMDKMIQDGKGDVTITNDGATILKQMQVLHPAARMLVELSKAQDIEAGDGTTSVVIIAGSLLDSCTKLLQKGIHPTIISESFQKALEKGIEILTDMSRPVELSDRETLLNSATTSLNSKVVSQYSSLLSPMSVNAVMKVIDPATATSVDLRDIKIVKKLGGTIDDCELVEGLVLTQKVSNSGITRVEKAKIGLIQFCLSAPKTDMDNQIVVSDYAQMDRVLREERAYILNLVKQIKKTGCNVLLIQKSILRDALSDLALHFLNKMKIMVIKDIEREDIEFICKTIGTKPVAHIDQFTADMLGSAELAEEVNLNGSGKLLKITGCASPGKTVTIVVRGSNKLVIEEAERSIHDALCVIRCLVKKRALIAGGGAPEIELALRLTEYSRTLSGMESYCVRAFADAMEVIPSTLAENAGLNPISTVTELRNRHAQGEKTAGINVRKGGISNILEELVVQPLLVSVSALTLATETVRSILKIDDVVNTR

Compound in this experiment: C#CCNC(=O)CCSSCCC(=O)NCCc1ccc(C=O)c(C=O)c1
Briefly: lysine labeling ratio R10:1 (500 µM / 50 µM probe), SILAC-ABPP in living cells; higher = lower intrinsic lysine reactivity toward the probe, active = 2 or less. The following applies: HeLa; probe concentrations 500 vs 50 µM. In outline: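 The two probe levels, 50 µM and 500 µM, of an alkyne-tagged, disulfide-linked lysine probe were applied to living light and heavy SILAC HeLa cells in PBS at room temperature, and the labels were run in both forward and reverse orientation. Mixed lysates underwent biotin-azide click chemistry, trypsin digestion, neutravidin capture, DTT release and alkylation before LC-MS/MS on a TIMS-TOF Pro. R is the filtered median high-probe/low-probe MS1 peptide ratio for each lysine, summarised as the median over forward and reverse replicates. Nothing above 20 is reported; such values are set to 20.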
Take “ALDOA (lysine site: K330) (UniProt P04075)”: the “lysine labeling ratio R10:1” value is 2.76.
On to “ITGB1 (lysine site: K575) (UniProt P05556)”, for which the “lysine labeling ratio R10:1” value is 3.24.
Turning to “IQGAP1 (lysine site: K1128) (UniProt P46940)”, the “lysine labeling ratio R10:1” value was 2.31.
For the target “ITGA5 (lysine site: K978) (UniProt P08648)”, the “lysine labeling ratio R10:1” value is 4.71.
Then “CCT4 (lysine site: K21) (UniProt P50991)”, with 3.58; and “LDHA (lysine site: K155) (UniProt P00338)”, with 2.54.
As for UniProt P60660 (lysine site: K26), the figure is 1.69 (active); as for “ITGA3 (lysine site: K407) (UniProt P26006)”, 2.96.
On to “MCAM (lysine site: K134) (UniProt P43121)”, for which the “lysine labeling ratio R10:1” value was 3.83.
Regarding UniProt P08727 (lysine site: K370), the “lysine labeling ratio R10:1” value is 3.4.
As for “ITGA2 (lysine site: K603) (UniProt P17301)”, the “lysine labeling ratio R10:1” value is 1.54 (active).
“SDC4 (lysine site: K114) (UniProt P31431)”: the “lysine labeling ratio R10:1” value was 3.81.
Turning to “CACYBP (lysine site: K212) (UniProt Q9HB71)”, the “lysine labeling ratio R10:1” value was 1.91 (active).
Take “MYH9 (lysine site: K613) (UniProt P35579)”: the “lysine labeling ratio R10:1” value is 1.78 (active).
Regarding “PTGFRN (lysine site: K522) (UniProt Q9P2B2)”, the “lysine labeling ratio R10:1” value was 2.13.
Turning to UniProt P61077 (lysine site: K8), the “lysine labeling ratio R10:1” value is 3.43.
For “GAS1 (lysine site: K140) (UniProt P54826)”, the “lysine labeling ratio R10:1” value is 3.54.
Then “RPSA (lysine site: K89) (UniProt P08865)”, with 4.12; and “ACTR3 (lysine site: K348) (UniProt P61158)”, with 1.4 (active).
Regarding UniProt Q9BZM4 (lysine site: K192), the “lysine labeling ratio R10:1” value is 1.43 (active).
Turning to “IQGAP1 (lysine site: K1389) (UniProt P46940)”, the “lysine labeling ratio R10:1” value is 5.25.
Regarding “MCAM (lysine site: K551) (UniProt P43121)”, the “lysine labeling ratio R10:1” value was 5.15.
As for “MYH9 (lysine site: K1867) (UniProt P35579)”, the “lysine labeling ratio R10:1” value is 2.53.
For the target UniProt P06576 (lysine site: K522), the “lysine labeling ratio R10:1” value is 3.5.
Take “TLN1 (lysine site: K1948) (UniProt Q9Y490)”: the “lysine labeling ratio R10:1” value was 0.788 (active).
“RPL34 (lysine site: K19) (UniProt P49207)”: the “lysine labeling ratio R10:1” value is 2.71.
As for “RPS3A (lysine site: K56) (UniProt P61247)”, the figure is 1.81 (active); as for UniProt Q8WXI7 (lysine site: K12467), 5.1; as for “FLNA (lysine site: K1294) (UniProt P21333)”, 2.32.
In the case of “IGSF3 (lysine site: K888) (UniProt O75054)”, the “lysine labeling ratio R10:1” value is 4.12.
On to “DDR1 (lysine site: K30) (UniProt Q08345)”, for which the “lysine labeling ratio R10:1” value is 1.33 (active).
Take UniProt Q15149 (lysine site: K1626): the “lysine labeling ratio R10:1” value was 2.37.
Regarding “CCT7 (lysine site: K250) (UniProt Q99832)”, the “lysine labeling ratio R10:1” value was 1.57 (active).
On to UniProt Q16513 (lysine site: K690), for which the “lysine labeling ratio R10:1” value is 2.89.
Then “CSPG4 (lysine site: K465) (UniProt Q6UVK1)”, with 1.56 (active); and “SUB1 (lysine site: K41) (UniProt P53999)”, with 1.41 (active).
On to UniProt P83731 (lysine site: K93), for which the “lysine labeling ratio R10:1” value was 6.58.
As for “HNRNPM (lysine site: K388) (UniProt P52272)”, the figure is 6.02.
As for “SPTBN2 (lysine site: K1909) (UniProt O15020)”, the “lysine labeling ratio R10:1” value was 1.63 (active).
For the target “RDX (lysine site: K371) (UniProt P35241)”, the “lysine labeling ratio R10:1” value is 1.33 (active).
